Source: PubChem BioAssay (NCI)
About 83,000 compounds went through this panel and 20% of them were active in at least one assay; those are over-represented in the sample as a whole.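 Values shown are percent growth following 48 h exposure of cells in 96-well plates to a single concentration of compound; below 10 was considered active.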 Active and inactive are the calls of the source.

Columns and labels:
Assay in all cases: NCI-60 one-dose screen, 48 h (100 = growth as untreated, 0 = no growth, -100 = all killed)
Conditions in all cases: 10 µM unless noted
[1] = test system: SR leukemia
[2] = test system: RPMI-8226 leukemia
[3] = test system: OVCAR-8 ovarian
[4] = test system: OVCAR-5 ovarian
[5] = test system: OVCAR-4 ovarian
[6] = test system: SK-OV-3 ovarian
[7] = test system: IGROV1 ovarian
[8] = test system: OVCAR-3 ovarian
[9] = test system: HS 578T breast
[10] = test system: NCI/ADR-RES ovarian
[11] = test system: T-47D breast
[12] = test system: BT-549 breast
[13] = test system: MDA-MB-435 melanoma
[14] = test system: SW-620 colon
[15] = test system: MCF7 breast
[16] = test system: HCT-116 colon
[17] = test system: HCC-2998 colon
[18] = test system: KM12 colon

Measured: growth

O=c1ccccc(-c2ccc(Br)cc2)c1O
active: [1] 4.69% | [2] 9.5% | [10] 7.78%
inactive: [3] 13% | [4] 54.9% | [5] 30% | [6] 19.7% | [7] 12.4% | [8] 25.8% | [9] 51.8% | [11] 26.7% | [12] 23.8% | [13] 25.8% | [14] 26.8% | [15] 14.3% | [16] 18.6% | [17] 41.5% | [18] 24.6%

Cc1[nH]c(-c2ccc3cc[nH]c3c2)c2c1C(=O)CCCC2
inactive: [1] 50.9% | [2] 21.9% | [3] 46.4% | [4] 78.2% | [5] 48.5% | [6] 25.5% | [7] 36.9% | [8] 51% | [9] 21.9% | [10] 40.7% | [11] 32.1% | [12] 68.3% | [13] 25.2% | [14] 73.9% | [15] 19.5% | [16] 38.9% | [17] 57.7% | [18] 47.8%

O=C1Nc2ccc(Br)cc2C12Oc1ccccc1C1CC(c3ccc(F)cc3)=NN12 (centres undefined)
inactive: [1] 87.1% | [2] 84% | [3] 93.7% | [4] 111% | [5] 85.5% | [6] 102% | [7] 72.8% | [8] 96.3% | [9] 89.1% | [10] 97.3% | [11] 85.9% | [12] 91.8% | [13] 99.8% | [14] 99% | [15] 83.5% | [16] 92.3% | [17] 97.8% | [18] 86.3%

COc1ccc(/C=C/c2nc(-c3n[nH]c(=O)n3-c3ccccc3)c3ccccc3n2)cc1
inactive: [1] 92.6% | [2] 89.6% | [3] 98.9% | [4] 96.1% | [5] 91.4% | [6] 94.8% | [7] 99.1% | [8] 101% | [9] 100% | [10] 100% | [11] 89.3% | [12] 111% | [13] 99.4% | [14] 89.6% | [15] 90.6% | [16] 104% | [17] 112% | [18] 94.2%

O=C(O)c1ccc(NC(=O)c2ccc(-c3cccc([N+](=O)[O-])c3)o2)cc1
inactive: [1] 113% | [2] 101% | [3] 103% | [4] 106% | [5] 93.9% | [6] 98.8% | [7] 92.2% | [8] 102% | [9] 90.7% | [10] 98.5% | [11] 102% | [12] 107% | [13] 100% | [14] 96% | [15] 89.8% | [16] 105% | [17] 99.3% | [18] 99.5%

FC(F)(F)c1[nH]ncc1-c1nc2ccc3n[nH]c(C#Cc4cccnc4)c3c2c2c1CCCC2
inactive: [1] 14.2% | [2] 47.7% | [3] 45.5% | [4] 67.3% | [5] 80.5% | [6] 27.8% | [7] 17.8% | [8] 54.2% | [9] 13.8% | [10] 72.1% | [11] 48.8% | [12] 10.3% | [13] 47.8% | [14] 19.2% | [15] 33.9% | [17] 50.4% | [18] 22.7%
active: [16] 9.04%

Cc1ccc(NC(=O)/C=C/c2ccccc2)c(C(N)=O)c1
inactive: [2] 23.2% | [3] 55.1% | [4] 51.8% | [5] 31.4% | [7] 91.4% | [10] 24.7% | [11] 27.6% | [12] 94% | [14] 22.7% | [15] 15.7% | [16] 34.4% | [17] 80.8% | [18] 14.4%
active: [1] -23.3% | [6] 2.6% | [8] -25.8% | [9] -3.46% | [13] -45.5%

O=c1cc(CSc2nnc(-c3ccc(F)cc3)o2)c2ccc3ccccc3c2o1
inactive: [1] 94.1% | [2] 101% | [3] 96.4% | [4] 93% | [5] 108% | [6] 82.4% | [7] 101% | [8] 101% | [9] 95.5% | [10] 91.8% | [11] 100% | [12] 111% | [13] 106% | [14] 94.5% | [15] 93.5% | [16] 93.2% | [17] 95.4% | [18] 100%
